Source: PubChem BioAssay (Center for Chemical Genomics, University of Michigan)
The entries come from a sample that favours hits as a whole.
Dicer processing = human Dicer pre-microRNA cleavage inhibition; z-score at 25 µM; 47,000 tested, 6% active; Q9UPY3; cat-ELCCA pre-miR-21 Dicer processing, chemiluminescence; active compounds read high; in the data active means z-score above about 3, passing the limit was not always enough;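 further: higher signal means more uncleaved substrate so more Dicer inhibition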
Large screens that a line does not name were inactive.

Cc1ccc(S(=O)(=O)N(C(=O)c2cccnc2)c2ccc3oc(=O)sc3c2)c(C)c1	Dicer processing 8.4
N#Cc1cccc(N=Nc2c(O)ccc3ccccc23)c1	none
O=C1C(=O)N(Cc2cccnc2)C(c2cccnc2)/C1=C(\O)c1ccc(F)cc1 (stereo not given)	none
O=C1c2cccc3cccc(c23)C(=O)N1c1ccccc1O	none
FC(F)(F)c1oc(-c2ccc(Cl)cc2)cc1-c1nc(-c2cccs2)no1	none
NC(=O)c1ccc2c(c1)C1C=CCC1C(c1ccc(Cl)cc1)N2 (stereo not given)	none
OC1CCN(C(=S)Nc2cccc(C(F)(F)F)c2)CC1	none
CCCOC(=O)C1=C(C)NC2=C(C(=O)CC(C)(C)C2)C1c1ccccc1OCCC (stereo not given)	none
CCOC(=O)c1cnn(-c2ccccc2)c1NC(=O)CN1CCN(C)CC1	none
O=C(O)CC12OC3C4C5CC(C6C5C3C61)C42 (stereo not given)	none
CSC(N)=Nc1ccc(Cl)c(Cl)c1	none
CN(C)CCCN1C(=O)C(O)=C(C(=O)c2cccs2)C1c1ccccc1F (stereo not given)	none
CCOC(=O)Cc1c(SC)c2ccccc2n1C	none
COc1ccc(OC)c(NS(=O)(=O)c2ccc(Cl)cc2)c1	none
O=C1SC(Nc2ccccc2F)C(=O)N1c1ccccc1 (stereo not given)	Dicer processing 3.4
CCOC(=O)N1CCN(C(=O)c2ccc([N+](=O)[O-])o2)CC1	Dicer processing 3.51
CCN(CC)c1ncnc2c1[nH]c1ccccc12	none
CCOC(=O)C1=C(C)NC2=C(C(=O)c3ccccc32)C1c1cccc(OC)c1 (stereo not given)	none
c1cncc(CNCc2ccncc2)c1	none
CCc1ccc(C2C(C(=O)OCCOC)=C(C)NC3=C2C(=O)CCC3)cc1 (stereo not given)	none
O=C(NC(=S)Nc1ccccc1Cl)c1cnn2c(C(F)(F)F)cc(C(F)(F)F)nc12	none
COc1ccccc1N1CCN(S(=O)(=O)c2ccc(-c3ccno3)s2)CC1	none
CC(=O)C(Sc1nc2ccccc2s1)C(C)=O	none
O=C(CCc1ccccc1)Nc1nc2n(n1)C(c1ccc(F)cc1)C=C(c1ccccc1)N2 (stereo not given)	none
c1ccc(CN2CCN(Cc3c[nH]c4ccccc34)CC2)cc1	Dicer processing 6.9
O=C(NCc1ccc(S(=O)(=O)N2CCN(C3c4ccccc4-c4ccccc43)CC2)s1)c1ccccc1	none
CCOC(=O)c1c(C)[nH]c(C)c1C	none
CCN(CC)CCn1c(NCc2ccc(Br)cc2)nc2ccccc21	none
COc1ccc(NC(=O)C2=NNC(=O)CC2)cc1	none
Cc1cc2n(n1)C(c1ccccc1F)Nc1c(C)cccc1-2 (stereo not given)	none
Nc1cc(=O)[nH]c(SCc2ccc(Cl)cc2Cl)n1	none
COC(=O)c1sccc1NNC(=O)/C(C)=C/C(=O)O	none
CC1(C)CC(=O)C2(CNC3=C(C2)C(=O)CC(C)(C)C3)C(=O)C1	none
CC(=O)Nc1c2ccccc2n2c(C)nc3ccc(Cl)cc3c12	none
O=c1[nH]c2c(sc3nnc(-c4ccccc4)c(-c4ccccc4)c32)c(=O)n1-c1cccc(Cl)c1	none
NC(=O)CN1C(=O)/C(=C\c2ccc(F)cc2)N=C1c1ccccc1	none
Nc1c(Cl)cc(-c2noc(-c3cccs3)n2)cc1Cl	none
CC(=O)c1nnn(-c2cc(C(F)(F)F)ccc2Cl)c1C	none
CCOC(=O)N1CCN(c2ncc3c(n2)CC(c2ccc(OC)c(OC)c2)CC3=O)CC1 (stereo not given)	Dicer processing 3.5
N#CCCN1C(=O)C(=O)c2ccccc21	none
COc1ccc(OC)c(N2CC(=O)N(c3cc(OC)ccc3OC)CC2=O)c1	none
CCN(CC)CCOc1c(Br)ccc2c1sc1nc3n(c(=O)c12)CCC3	Dicer processing 4.1
COc1cc(-c2csc(N)n2)ccc1O	none
O=C(COc1ccc(Cl)cc1)Oc1ccc2c(c1)oc(=O)c1ccccc12	none
CC1=NN(c2ccccc2)C(C2=C(C)CCCC2(C)C)C1 (stereo not given)	Dicer processing 3.23
O=C(O)c1cccc2cccc(C(=O)O)c12	Dicer processing 3.9
O=C(O)/C=C\C(=O)Nc1ccc(OC(F)(F)F)cc1Br	none
Cc1c(CCN2CCOCC2)c(N2CCOCC2)n2c(nc3ccccc32)c1C#N	none
COCCOC(=O)C1=C(C)NC2=C(C(=O)CC(c3cccs3)C2)C1c1cccs1 (stereo not given)	none
CCc1nc(-c2cc3ccccc3[nH]c2=O)no1	none
COc1ccccc1C1CCN(Cc2ccc(Cl)cc2Cl)CC1	none
COc1ccc(C2CC(=O)C3=C(C2)Nc2ccccc2NC3c2cccc(Br)c2)cc1 (stereo not given)	none
O=C(CCSc1nc(-c2ccc3c(c2)OCO3)cc(C(F)(F)F)n1)N1CCOCC1	none
CCOC(CC(=O)NNC(=O)c1c(-c2c(F)cccc2Cl)noc1C)OCC	none
O=C(Nc1ccc2ccccc2n1)Nc1ccccc1F	none
O=C(C1CCCCC1)N1CCN(c2ccc([N+](=O)[O-])cc2-n2cccc2)CC1	none
Cc1cc([N+](=O)[O-])nn1CC(=O)Nc1cnc2ccccc2c1	Dicer processing 3.5
N#CC(C(=O)c1cccc(C(F)(F)F)c1)=C1SCCCCS1	none
CC(C)c1nnc(NC(=O)Cn2c(=O)oc3ccccc32)s1	none
CCOC(=O)c1cnc(=O)[nH]c1C(F)(F)F	none
C=C1SC(Nc2ccccc2Cl)=NC1(C)C	none
Cc1nc(-c2cccs2)sc1C(=O)NNC(=O)Nc1ccc(Cl)cc1	none
Cn1cc(Cl)c(C(=O)Nc2ccncc2)n1	none
COc1cccc(C2Nc3c(C)cccc3-c3cc(C)nn32)c1O (stereo not given)	Dicer processing 4.9
C=CCOc1ccc(C2CC(=O)Oc3c2c(=O)n(C)c2ccccc32)cc1 (stereo not given)	none
COCCNC(=O)c1cc2nc3c(c(C(F)(F)F)n2n1)CCc1ccccc1-3	Dicer processing 3.21
Cn1cnnc1SCCC(=O)Nc1ccccc1	none
Cc1c(N=Cc2ccc(-c3ccccc3[N+](=O)[O-])o2)c(=O)n(-c2ccccc2)n1C	none
O=C(CSc1nnc2ccccn12)Nc1nc(-c2ccc(Cl)cc2)ns1	none
CCOC(=O)n1c(=O)oc2cc(S(=O)(=O)Nc3ccc(C)cc3)ccc21	none
CCOC(=O)c1cc(C#N)c(Sc2ccccc2N)nc1C(F)(F)F	none
CCOc1cc(C2Nc3ccccc3NC3=C2C(=O)CC(c2ccccc2)C3)ccc1O (stereo not given)	none
Cc1cc(C)nc(SCC2=NN(c3nc(C)cc(C)n3)C(=O)C2)n1	Dicer processing 4
CCOC(=O)c1sc(NC(=O)C2COc3ccccc3O2)c(C(=O)OCC)c1C (stereo not given)	Dicer processing 3.3
O=C(O)c1ccc(N2C(=O)C3C4c5ccccc5C(c5ccccc54)C3C2=O)cc1Cl (stereo not given)	none
CCCNC(=O)Oc1noc2ccc(Cl)cc12	none
CSC(=NC12CC3CC(CC(C3)C1)C2)NN	none
O=[N+]([O-])c1ccc(NS(=O)(=O)c2ccc(-c3ccc(S(=O)(=O)Nc4ccc([N+](=O)[O-])cc4)s3)s2)cc1	Dicer processing 5.26
CC1=C(C(=O)OCC2CCCO2)C(c2cccc(Cl)c2)C2=C(CC(C)(C)CC2=O)N1 (stereo not given)	none
O=S(=O)(NC1CCN(Cc2ccccc2)CC1)c1cccc(C(F)(F)F)c1	Dicer processing 3
CCCOC(=O)C1=C(C)NC2=C(C(=O)CC(C)(C)C2)C1c1ccccn1 (stereo not given)	none
CCS(=O)(=O)c1nc2ccccc2n1Cc1ccc(C(C)(C)C)cc1	none
Cc1c(-c2ccccc2)nnn1-c1cccc(Cl)c1C#N	none
CCCCC1(O)CC(c2ccc(OC)cc2)NC(c2ccc(OC)cc2)C1C (stereo not given)	Dicer processing 3.23
CCc1n(CC)c2ccccc2[n+]1CC(O)COc1ccccc1OC (stereo not given)	none
COc1ccc(OCCC(=O)NN)cc1	Dicer processing 3.33
